Test results: PubChem BioAssay (Tox21)
“And” between values parts separate entries of the source, which are not always exact repeats. Equal entries are not always repeated. Records with an inconclusive call do not appear. Where a call stands in place of a potency, no number is given. Where a structure was tested more than once in an assay, its records may differ in their call. The source made the active and inactive calls. Calls come from the whole dose curve; as a rule, active = well fitted cell-killing curve with a large enough effect in the repeat runs; inconclusive = weak or mixed curves; inactive = flat fitted curve, though single readings scatter.

Experiment: qHTS RealTime-Glo MT Cell Viability Assay in HepG2 cells - 32 hour (AID 1224877); note: nearly all actives have a fitted effect of over 55% in size
Conditions: RealTime-Glo luminescence; series mostly up to 76.8 µM
Text: U.S. Tox21 Program National Center for Advancing Translational Sciences [NCATS] NIH Chemical Genomics Center [NCGC] U.S. Environmental Protection Agency [EPA] National Institutes of Environmental Health Sciences [NIEHS] National Toxicology Program [NTP] U.S. Food and Drug Administration [FDA] Tox21 Assay Overview: Measure of cell viability is critical in the cell-base assay. Analysis of cell viability is necessary for the characterization of cell responses to cytotoxic drugs and environmental stress. A RealTime-Glo MT Cell Viability Assay to monitor cell viability in real time of continues cell culture during 40 hours of compound treatment was used to screen Tox21 10K library compounds in HepG2 cells. The RealTime-Glo MT Cell Viability Assay is a nonlytic, homogeneous, bioluminescent method to measure cell viability in real time using a simple, plate-based method. The assay involves adding NanoLuc luciferase and a cell-permeant prosubstrate to cells in culture. Viable cells reduce the proprietary prosubstrate to generate a substrate for NanoLuc luciferase. This substrate diffuses from cells into the surrounding culture medium, where it is rapidly used by the NanoLuc Enzyme to produce a luminescent signal. The signal correlates with the number of viable cells, making the assay well suited for cytotoxicity studies.
Tox21 Assay Protocol Summary: The mixture of HepG2 cell suspension and reagents were dispensed at 600cells/6 ul/well in 1536-well tissue culture treated black solid bottom plates using a Multidrop dispenser. After the assay plates were incubated at a 37 C/5% CO2 incubator for 5 hours, 23 nL of compounds dissolved in DMSO, positive and negative controls was transferred to the assay plate by a pintool work station. The plates were incubated at 37 C for 40 hours. The luminescence intensity were measured at 0h, 8h, 16h, 24h, 32h and 40h time points using ViewLux plate reader during compound treatment.
Potency is the fitted concentration of half-maximal effect.

Row | SMILES | Potency
1 | Cc1cc(C(C)(C)C)c(O)c(C(C)(C)C)c1 | inactive
2 | Nc1cc(S(=O)(=O)O)cc2cc(S(=O)(=O)O)cc(O)c12 | inactive
3 | COc1cc(C(=S)N2CCOCC2)ccc1O | inactive
4 | CCCN[C@H]1CCc2nc(N)sc2C1 | inactive
5 | N[C@@H]1CONC1=O | inactive
6 | CCCCOCCOC(=O)c1ccccc1C(=O)OCCOCCCC | inactive
7 | CCN(CC)C(=O)Nc1ccc(OCC(O)CNC(C)(C)C)c(C(C)=O)c1 (stereo not given) | inactive
8 | CN(C)c1ccc2nc3ccc(=[N+](C)C)cc-3sc2c1 | 21 µM (active) and 12.3 µM (active) and 19 µM (active)
9 | C[N+]1([O-])CCOCC1 | inactive
10 | O=C(OCc1ccccc1)c1ccc(O)cc1 | inactive
11 | C=C(C)C1CC=C(C)C(OC(C)=O)C1 (stereo not given) | inactive
12 | O=C(O)c1cc(Cl)cc(Cl)c1 | inactive
13 | CC(C)(C)c1cc(C(C)(C)C)c(O)c(C(C)(C)C)c1 | inactive
14 | Cc1cccc(O)c1C | inactive
15 | CCN1CCCC1CNC(=O)c1cc(S(=O)(=O)CC)c(N)cc1OC (stereo not given) | inactive
16 | Oc1c(Cl)cc(Cl)c(Cl)c1Cc1c(O)c(Cl)cc(Cl)c1Cl | inactive and 21.9 µM (active)
17 | CC(=O)Nc1ccc(C(=O)CCl)cc1 | inactive and 21.9 µM (active)
18 | CCCCCCCCCCCC[N+](C)(C)C | 48.9 µM (active) and 49 µM (active)
19 | Cc1cccc([N+](=O)[O-])c1C(=O)O | inactive
20 | CCOc1ccccc1C(N)=O | inactive

Row | SMILES | Potency
21 | NC(=Nc1ccccc1)Nc1ccccc1 | inactive
22 | Nc1ccc2cc3ccccc3cc2c1 | inactive
23 | Cc1scc2c1N(C(=O)CN1CCN(C)CC1)c1ccccc1NC2=O | inactive
24 | Nc1nc(=S)c2[nH]cnc2[nH]1 | inactive
25 | Cc1cc(OCCOCC[N+](C)(C)Cc2ccccc2)ccc1C(C)(C)CC(C)(C)C | 13.7 µM (active) and 9.52 µM (active)
26 | CN(C)c1ccc(C(=C2C=CC(=[N+](C)C)C=C2)c2ccccc2)cc1 | 7.56 µM (active) [middle of 4 runs]
27 | c1ccc2n[nH]nc2c1 | inactive
28 | COC(c1ccccc1)(c1ccccc1)[C@H](Oc1nc(C)cc(C)n1)C(=O)O | inactive
29 | NCCCCCC(=O)O | inactive
30 | c1ccc2c(c1)CCCC2C1=NCCN1 (stereo not given) | inactive
31 | C=CC(=O)OCCCCCCOC(=O)C=C | inactive and 49 µM (active)
32 | NC(N)=Nc1nc(CSCC/C(N)=N/S(N)(=O)=O)cs1 | inactive
33 | CCCNC(C)C(=O)Nc1ccccc1C (stereo not given) | inactive
34 | C=CC(=O)OCCCCCCCC | inactive
35 | CCCC(=O)c1ccccc1 | inactive
36 | CCN(CC)c1ccc2c(C)cc(=O)oc2c1 | inactive
37 | CC(C)CCCCCCc1ccc(O)cc1 | 19.8 µM (active) and inactive
38 | Cc1ccc(-c2cc(C(F)(F)F)nn2-c2ccc(S(N)(=O)=O)cc2)cc1 | 49 µM (active) and inactive
39 | Cc1occc(=O)c1OC(=O)C(C)C | inactive
40 | O=S(=O)(O)c1ccc2nc(-c3ccccc3)[nH]c2c1 | inactive
